From PubChem BioAssay AID624325 (Sanford-Burnham Center for Chemical Genomics, 2012)
Among all 2,300 compounds or so, about 1,000 (43%) were called active.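 Rule for the calls: active = compounds inhibiting the enzyme by at least 50% at 15 µM in any one of the replicates; inactive = the rest.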 The set was probably picked from earlier hits. The list is a sample of the results.

What follows are compounds tested against Fatty acid synthase (Homo sapiens) (UniProt P49327) (assay: inhibition of human FAS-TE enzyme activity – biochemical, fluorescence intensity, single concentration, confirmation (AID 624325;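 note: 0% = enzyme with DMSO only and 100% = wells lacking enzyme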)). Conditions: recombinant FAS-TE, OMFH fluorogenic substrate, at 15 µM, stronger effect = higher value.
Chain of Fatty acid synthase (Homo sapiens) (P49327 whole entry, looked up): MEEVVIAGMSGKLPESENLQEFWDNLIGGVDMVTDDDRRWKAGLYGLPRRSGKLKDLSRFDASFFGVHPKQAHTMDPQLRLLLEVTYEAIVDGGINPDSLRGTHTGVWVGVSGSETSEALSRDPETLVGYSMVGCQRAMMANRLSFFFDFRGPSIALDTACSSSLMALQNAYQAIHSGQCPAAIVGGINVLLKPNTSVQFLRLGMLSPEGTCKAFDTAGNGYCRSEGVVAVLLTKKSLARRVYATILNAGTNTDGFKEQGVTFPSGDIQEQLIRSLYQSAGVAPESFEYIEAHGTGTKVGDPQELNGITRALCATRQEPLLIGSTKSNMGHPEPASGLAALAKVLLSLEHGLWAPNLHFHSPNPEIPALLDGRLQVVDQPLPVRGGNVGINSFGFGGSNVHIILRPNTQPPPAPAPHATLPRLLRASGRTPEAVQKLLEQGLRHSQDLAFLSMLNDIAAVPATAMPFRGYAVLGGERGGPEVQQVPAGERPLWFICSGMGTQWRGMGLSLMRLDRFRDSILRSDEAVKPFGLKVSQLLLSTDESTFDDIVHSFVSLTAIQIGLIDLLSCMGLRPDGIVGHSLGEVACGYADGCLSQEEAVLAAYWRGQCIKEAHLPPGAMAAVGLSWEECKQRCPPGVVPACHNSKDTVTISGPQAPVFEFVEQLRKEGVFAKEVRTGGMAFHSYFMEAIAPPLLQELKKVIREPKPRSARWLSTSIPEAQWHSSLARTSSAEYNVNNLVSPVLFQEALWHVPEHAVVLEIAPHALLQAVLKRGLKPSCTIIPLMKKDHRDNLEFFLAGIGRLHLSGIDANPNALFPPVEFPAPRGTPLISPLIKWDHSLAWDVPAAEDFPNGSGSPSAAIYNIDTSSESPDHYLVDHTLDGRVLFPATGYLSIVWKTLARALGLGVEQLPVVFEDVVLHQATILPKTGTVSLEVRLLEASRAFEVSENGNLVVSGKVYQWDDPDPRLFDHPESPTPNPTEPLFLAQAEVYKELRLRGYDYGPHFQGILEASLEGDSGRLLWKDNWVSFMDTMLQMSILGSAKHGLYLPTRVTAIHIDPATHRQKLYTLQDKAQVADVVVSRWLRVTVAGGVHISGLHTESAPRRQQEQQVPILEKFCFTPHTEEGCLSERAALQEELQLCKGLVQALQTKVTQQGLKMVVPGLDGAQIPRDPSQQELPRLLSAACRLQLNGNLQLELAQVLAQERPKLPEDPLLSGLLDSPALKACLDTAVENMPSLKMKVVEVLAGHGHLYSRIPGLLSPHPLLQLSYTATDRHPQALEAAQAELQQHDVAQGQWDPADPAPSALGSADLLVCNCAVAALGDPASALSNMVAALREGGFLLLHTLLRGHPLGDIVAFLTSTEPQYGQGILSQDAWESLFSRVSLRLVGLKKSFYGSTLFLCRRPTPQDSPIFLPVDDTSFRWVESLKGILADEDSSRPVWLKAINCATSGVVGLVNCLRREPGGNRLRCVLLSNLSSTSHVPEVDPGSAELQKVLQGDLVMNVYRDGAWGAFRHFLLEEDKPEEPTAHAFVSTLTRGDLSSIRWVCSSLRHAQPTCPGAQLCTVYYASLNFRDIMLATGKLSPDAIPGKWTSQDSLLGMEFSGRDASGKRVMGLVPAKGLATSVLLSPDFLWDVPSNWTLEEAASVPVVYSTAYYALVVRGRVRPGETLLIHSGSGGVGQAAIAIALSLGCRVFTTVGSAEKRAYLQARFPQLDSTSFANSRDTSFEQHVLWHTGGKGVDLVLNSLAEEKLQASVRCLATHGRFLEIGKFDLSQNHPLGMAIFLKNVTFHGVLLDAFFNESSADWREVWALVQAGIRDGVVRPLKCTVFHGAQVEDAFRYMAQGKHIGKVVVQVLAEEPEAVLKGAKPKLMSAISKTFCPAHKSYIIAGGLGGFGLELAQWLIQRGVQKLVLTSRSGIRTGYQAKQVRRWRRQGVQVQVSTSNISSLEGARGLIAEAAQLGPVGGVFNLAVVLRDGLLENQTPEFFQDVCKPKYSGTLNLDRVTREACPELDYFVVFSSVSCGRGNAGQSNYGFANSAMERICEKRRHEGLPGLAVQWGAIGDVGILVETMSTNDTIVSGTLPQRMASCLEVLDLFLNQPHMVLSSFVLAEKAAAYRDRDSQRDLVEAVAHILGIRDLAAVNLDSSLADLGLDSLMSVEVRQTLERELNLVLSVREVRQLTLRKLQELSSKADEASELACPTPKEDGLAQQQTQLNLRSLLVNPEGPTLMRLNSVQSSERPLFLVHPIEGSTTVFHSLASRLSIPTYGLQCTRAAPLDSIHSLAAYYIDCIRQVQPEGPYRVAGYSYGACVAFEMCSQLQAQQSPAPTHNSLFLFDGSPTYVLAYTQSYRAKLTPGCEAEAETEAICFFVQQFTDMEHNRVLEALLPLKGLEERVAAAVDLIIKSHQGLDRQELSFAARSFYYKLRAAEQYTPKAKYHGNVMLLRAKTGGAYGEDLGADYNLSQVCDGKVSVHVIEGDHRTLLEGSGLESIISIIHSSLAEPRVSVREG

Row | Compound | inhibition
1 | COc1ccc(NS(=O)(=O)c2cc(NC(=O)/C=C/c3cc(OC)c(OC)c(OC)c3)ccc2N2CCCCC2)cc1 | 19.7% (inactive)
2 | COc1ccc(C2=NN(C(=O)CSc3nc(=O)n4ccc(C)cc4n3)C(c3ccc(C)cc3)C2)cc1 (stereo unspecified) | 46% (active)
3 | CCOc1ccc(Br)cc1S(=O)(=O)Nc1ccc(C(=O)OC(C)C(=O)N(C)c2ccccc2)cc1 (stereo unspecified) | 14.2% (inactive)
4 | COCCNC(=O)CCCn1c(=O)c2ccccc2n(Cc2cccc([N+](=O)[O-])c2)c1=O | 37.5% (active)
5 | CC(=O)c1sc(N/N=C/c2ccc(C(C)C)cc2)nc1C | 19.8% (inactive)
6 | O=[N+]([O-])c1ccc(CN2CC(N3CCC(c4ccccc4)CC3)CS2(=O)=O)cc1 (stereo unspecified) | 22.4% (inactive)
7 | O=C(Nc1ccc(C2CC2(Cl)Cl)cc1)c1cccc([N+](=O)[O-])c1 (stereo unspecified) | 19.8% (inactive)
8 | O=C(Nc1ccc2ccccc2c1)/C(=C/c1cccc(Br)c1)NC(=O)c1ccco1 | 27.6% (inactive)
9 | C[C@@]12C(=O)N(c3cccc(Br)c3)C(=O)N1[C@H](c1ccc(Cl)cc1)[C@@H]1C(=O)N(C3CCCCC3)C(=O)[C@@H]12 | 54% (active)
10 | C/C(=N\Nc1nc(N2CCOCC2)nc(N2CCOCC2)n1)c1ccc([N+](=O)[O-])cc1 | 41.8% (active)
11 | Cc1cccc(NC(=O)c2cc([N+](=O)[O-])ccc2N2CCN(C)CC2)c1 | 54% (active)
12 | O=S(=O)(c1ccc(F)cc1)n1ccc(-c2cnc(-c3ccccc3)s2)n1 | 14.5% (inactive)
13 | CCOc1ccc(Nc2nc(Cl)nc(N3CCN(c4ccc(OC)cc4)CC3)n2)cc1 | 12.5% (inactive)
14 | COc1cc(-c2noc(C3CCCN(S(=O)(=O)c4cccc(Cl)c4)C3)n2)cc(OC)c1OC (stereo unspecified) | 30.8% (inactive)
15 | Cc1nc2c(OCc3ccc(Cl)cc3Cl)cccn2c1N(C)CC1CC1 | 50% (active)
16 | O=C(Oc1cccc(N2C(=O)C3C4c5ccccc5C(c5ccccc54)C3C2=O)c1)c1ccco1 (stereo unspecified) | 36.3% (active)
17 | CCOc1cc(/C=C(/C#N)c2ccc(Cl)cc2)cc(Cl)c1OCC(=O)O | 63% (active)
18 | O=C1OCCN1C(=O)[C@H]1[C@H](c2ccc(Cl)cc2)C(c2cccc(Cl)c2)=NN1c1ccc(Br)cc1 | 15.5% (inactive)

Row | Compound | inhibition
19 | COc1ccc([N+](=O)[O-])cc1NC(=O)c1ccc(N(Cc2ccccc2C)S(C)(=O)=O)cc1 | 39.2% (active)
20 | O=C(c1ccc2c(c1)N(Cc1ccc(F)cc1)C(=O)c1ccccc1S2(=O)=O)N1CCN(c2ccccn2)CC1 | 21.2% (inactive)
21 | Cc1ccc(S/C(=N\S(=O)(=O)c2ccc(Cl)cc2)c2ccccc2)cc1 | 29.6% (inactive)
22 | Cc1cccc(-n2c(SCC(=O)Nc3cccc(S(=O)(=O)NC4=NCCCCC4)c3)nc3ccccc3c2=O)c1C | 18.8% (inactive)
23 | CNC(=O)/C(=C\C=C\c1ccccc1)NC(=O)c1ccc([N+](=O)[O-])cc1 | 91.7% (active)
24 | CN(C)c1ccc(/C=C/C(=O)c2ccc(C(C)(C)C)cc2)cc1[N+](=O)[O-] | 33% (inactive)
25 | O=C(NCCC1=CCCCC1)c1ccc(Cl)c([N+](=O)[O-])c1 | 61.2% (active)
26 | O=C(C[C@H]1C[C@H](C(=O)N2CCOCC2)[C@@]2(CCC3CCCC3)c3[nH]c4ccc(Cl)cc4c3CCN2C1=O)NCc1ccco1 | 27.4% (inactive)
27 | COc1ccc(CNC(=O)C[C@H]2C[C@H](C(=O)N3CCOCC3)[C@@]3(CCC4CCCC4)c4[nH]c5ccc(Cl)cc5c4CCN3C2=O)cc1OC | 83.3% (active)
28 | O=C(CC(c1ccccc1)c1ccccc1)NCC(O)c1ccc([N+](=O)[O-])cc1 (stereo unspecified) | 55.1% (active)
29 | Cc1ccc(NC(=O)c2nc[nH]c2C(=O)N[C@@H](CCCCNC(=O)OC(C)(C)C)C(=O)OC(C)(C)C)cc1 | 83.9% (active)
30 | Cc1cccc(CS(=O)(=O)c2ncc(Cl)c(C(=O)Nc3ccc(F)cc3)n2)c1 | 53.2% (active)
31 | Cc1noc(C)c1NC(=O)Nc1cccc2c1O[C@H](CN(C)C(=O)Nc1ccccc1)[C@@H](C)CN([C@H](C)CO)C2=O | 61.3% (active)
32 | CCCCCCCCCCCCN1[C@@H](CC(C)=O)c2cc(F)cc(F)c2S1(=O)=O | 9.68% (inactive)
33 | COc1ccc([N+](=O)[O-])cc1N(CC(O)Cn1nnc2ccccc21)S(=O)(=O)c1ccc(C)cc1 (stereo unspecified) | 65.3% (active)
34 | Cc1ccc2c(c1)-c1c(ssc1=S)C(C)(C)N2C(=O)CN1C(=O)c2ccccc2C1=O | 2.45% (inactive)
35 | CCOC1=C2CN(S(=O)(=O)c3ccc(C)cc3)[C@H](c3cccs3)C[C@H]2[C@H]2C(=O)N(c3ccccc3)C(=O)[C@H]2C1 | 33% (inactive)
36 | COc1ccc2nc(Nc3nc4cc5c(cc4s3)OCCO5)sc2c1 | 17.9% (inactive)
